From PubChem BioAssay AID1004 (SRMLSC, 2008)
Unmarked numbers belong to inactive results.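 The calls were made as follows: active = viability at 10 µM of 29.74% or lower, 3 SD below the compound median; inactive = the rest.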

Experiment: viability of HCT116 lacking mutant beta-catenin – cell-based, DP diverse set, validation, pilot screen (AID 1004)
Conditions: HCT116 (mutant beta-catenin deleted) viability, CellTiter-Glo, 60 h; at 10 µM; stronger effect = lower value
`Clc1ccc2ncnc(NCc3ccc4c(c3)OCO4)c2c1` gave a viability of 95.8%.
Compound `O=c1[nH]cc(F)c(=O)[nH]1` has a viability of 58.1%.
Work on `C[C@H](CS)C(=O)N1CCC[C@H]1C(=O)O` yielded a viability of 93.8%.
In the case of `Nc1c2c(nc3ccccc13)CCCC2`, the viability is reported as 99.8%.
Work on `NC(=NCc1ccccc1)NC(=O)c1nc(Cl)c(N)nc1N` yielded a viability of 88.8%.
For `COc1ccc(Cl)cc1C(=O)NCCc1ccc(S(=O)(=O)NC(=O)NC2CCCCC2)cc1`, the viability was 97%.
Compound `COc1ccc(-c2cc(C(=O)O)no2)cc1` has a viability of 99.2%.
Compound `CO[C@@H]1[C@@H](OC(N)=O)[C@@H](O)[C@H](Oc2ccc3c(O)c(NC(=O)c4ccc(O)c(CC=C(C)C)c4)c(=O)oc3c2C)OC1(C)C` has a viability of 99.5%.
In the case of `C=CC1(C)CC(=O)C2(O)C(C)(O1)C(OC(C)=O)C(O)C1C(C)(C)CCC(O)C12C` (stereo not given), the viability is reported as 86%.
`CC1COC2=C1C(=O)C(=O)c1c2ccc2c1CCCC2(C)C` (stereo not given) showed a viability of 32.2%.
In the case of `O=C1OC(c2cc(I)c(O)c(I)c2)(c2cc(I)c(O)c(I)c2)c2ccccc21`, the viability is reported as 97.5%.
Work on `COc1ccc(/C=C/c2cc(OC)cc(=O)o2)cc1` yielded a viability of 103%.
Compound `COc1cc(Cc2cnc(N)nc2N)cc(OC)c1OC` has a viability of 94.7%.
Compound `NS(=O)(=O)c1cc(C(=O)O)c(NCc2ccco2)cc1Cl` has a viability of 96.3%.
For `C=C(C)C1CC=C(C)C(O)C1` (stereo not given), the viability was 94.9%.
Work on `Nc1ccn([C@H]2CC[C@@H](CO)O2)c(=O)n1` yielded a viability of 102%.
Compound `COc1cc(-c2ccc(=O)[nH]n2)ccc1OC(F)F` has a viability of 105%.
Work on `O=C1OC2(c3ccc(O)cc3Oc3cc(O)ccc32)c2ccccc21` yielded a viability of 96.5%.
In the case of `COc1ccc(CCN(C)CCCC(C#N)(c2ccc(OC)c(OC)c2)C(C)C)cc1OC` (stereo not given), the viability is reported as 88.8%.
Compound `O=c1[nH]cnc2ccccc12` has a viability of 98.6%.
Work on `C=C1C(=O)[C@]23[C@H](O)[C@H]1CC[C@H]2[C@@]12COC3(O)[C@H](O)[C@@H]1C(C)(C)CC[C@@H]2O` yielded a viability of 88%.
For `CC[C@@]1([C@@H]2O[C@@H]([C@H]3O[C@@](O)(CO)[C@H](C)C[C@@H]3C)C[C@@H]2C)CC[C@H]([C@]2(C)CC[C@]3(C[C@H](O)[C@@H](C)[C@@H]([C@@H](C)[C@@H](OC)C(C)C(=O)O)O3)O2)O1` (stereo not given in full), the viability was 93%.
Work on `CCOC(=O)C(C)(C)Oc1ccc(Cl)cc1` yielded a viability of 98.7%.
`Cc1ccc(Cl)c(Nc2ccccc2C(=O)O)c1Cl` showed a viability of 98.9%.
Work on `C[C@]12CC[C@@H]3c4ccc(O)cc4CC[C@H]3[C@@H]1CC[C@H]2O` yielded a viability of 91.1%.
With `Cn1cnc2c(NCc3ccccc3)nc(NCCO)nc21` the viability was 103%.
Work on `COC(=O)CCc1c(C)[nH]c(C(=O)OCc2ccccc2)c1C` yielded a viability of 100%.
With `Nc1c(N=Nc2ccc(-c3ccc(N=Nc4cc(S(=O)(=O)O)c5ccccc5c4N)cc3)cc2)cc(S(=O)(=O)O)c2ccccc12` the viability was 83%.
Compound `CC1=C(/C=C/C(C)=C/C=C/C(C)=C/C(=O)O)C(C)(C)CCC1` has a viability of 96.5%.
`CCC(C)CCCCC(=O)N[C@@H](CCN)C(=O)N[C@H](C(=O)N[C@@H](CCN)C(=O)N[C@H]1CCNC(=O)C([C@@H](C)O)NC(=O)[C@@H](CCN)NC(=O)[C@H](CCN)NC(=O)[C@H](CC(C)C)NC(=O)[C@@H](CC(C)C)NC(=O)[C@H](CCN)NC1=O)[C@@H](C)O` (stereo not given in full) gave a viability of 94.3%.
